From PubChem
Sampled rows, rich in hits. Any-hit rate of the full collection: about 1.3%.
VACV mCherry inh – vaccinia inhibition (mCherry reporter); Vaccinia virus mCherry reporter infection, fluorescence; Potency, µM (doses to about 36.5 µM), for the others: at the top dose activity change, negative = inhibition, usual class: inhibitors; 0.63% of 310,000 active; calls by dose curve; tested in A549 cells; also: % is scaled to controls: 0 for no effect and ±100 for the full control effect; nearly all actives have a fitted effect of over 35% in size
VACV Venus inh – inhibitors of vaccinia virus (Venus reporter) | Potency, µM (highest dose often 36.5 µM), without a hit: top-dose activity change, negative = inhibition, most hits filed as inhibitors | AID 720580 | Vaccinia virus Venus reporter expression, fluorescence | 0.46% of 330,000 active; calls by dose curve; tested in A549 cells; also: % is scaled to controls: 0 for no effect and ±100 for the full control effect; nearly all actives have a fitted effect of over 30% in size
SARS PLP yeast – inhibitors of SARS-CoV papain-like protease in yeast; S. cerevisiae expressing SARS-CoV PLpro, growth rescue; Potency, µM (titrated, usually from 32.9 µM), for the others: at the top dose activity, positive = growth rescue, hits mostly activators; 0.19% of 330,000 active; AID 485353; calls by dose curve; also: 0% is about no effect; nearly all actives have a fitted effect of over 55% in size
AmpC inh detg – inhibitors of E. coli AmpC beta-lactamase with detergent; P00811; AmpC hydrolysis of nitrocefin, absorbance 480 nm, 0.01% Triton; Potency, µM (series often up to 114 µM), for the others: at the highest dose activity change, negative = inhibition, actives largely listed as inhibitors; 0.041% of 370,000 active; AID 485294;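 also: 0% = no-compound wells and -100% = no-enzyme wells; nearly all actives have a fitted effect of over 25% in size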
Target sequence (P00811 whole entry, looked up): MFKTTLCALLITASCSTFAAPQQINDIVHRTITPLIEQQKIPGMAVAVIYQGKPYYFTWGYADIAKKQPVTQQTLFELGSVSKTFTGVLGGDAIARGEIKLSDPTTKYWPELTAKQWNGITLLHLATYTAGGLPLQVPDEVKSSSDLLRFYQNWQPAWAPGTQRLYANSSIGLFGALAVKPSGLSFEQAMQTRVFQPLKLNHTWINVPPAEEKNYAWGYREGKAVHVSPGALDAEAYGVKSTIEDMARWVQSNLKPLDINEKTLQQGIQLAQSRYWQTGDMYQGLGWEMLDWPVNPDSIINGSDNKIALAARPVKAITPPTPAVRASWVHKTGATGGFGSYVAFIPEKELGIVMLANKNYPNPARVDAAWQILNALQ
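AmpC (5.3 nM in the dispensed reagent) in 20 mM phosphate pH 7.0 with 0.01% (detergent screen) or 0.0001% Triton X-100 was preincubated with compounds for 15 min at room temperature. Nitrocefin was then added from an 800 uM solution, and hydrolysis was followed at 480 nm.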
AMA1 RON2 block – AMA1-RON2 (P. falciparum) interaction inhibition. AlphaScreen AMA1-biotinylated RON2 peptide binding. Potency, µM (doses to about 58.2 µM), for the others: at the top dose activity change, negative = inhibition, most hits filed as inhibitors. 0.2% of 360,000 active. AID 720542;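 also: 0% = vehicle wells and -100% = peptide control; nearly all actives have a fitted effect of over 45% in size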
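AMA1 (3D7) with his tag at 25 nM final met compounds first, then biotinylated RON2 peptide at 25 nM; detection used donor plus acceptor beads, 10 µg/mL apiece, read by AlphaScreen after 30 min at room temperature.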
AmpC inh no detg – blocks E. coli AmpC beta-lactamase in detergent-free assay | Potency, µM (top dose mostly 57.1 µM), without a hit: at the top dose activity change, negative = inhibition, hits mostly inhibitors | 0.52% of 330,000 active | AID 485341 | P00811 | AmpC nitrocefin hydrolysis, absorbance 480 nm, 0.0001% Triton;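 also: plate controls were no compound for no effect and no enzyme for full effect; nearly all actives have a fitted effect of over 20% in size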
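AmpC (5.3 nM in the dispensed reagent) in 20 mM phosphate pH 7.0 with 0.01% (detergent screen) or 0.0001% Triton X-100 was preincubated with compounds for 15 min at room temperature. Nitrocefin was then added from an 800 uM solution, and hydrolysis was followed at 480 nm.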
* = called active by the depositor; i = inactive; ? = inconclusive; nt = no result given. Unless noted, calls follow the shape of the dose curve; as a rule, active = well fitted curve in the direction sought with a large enough effect; inconclusive = small, poorly fitted or top-dose-only effect, or another doubt; inactive = no such curve, though single readings can be large; an effect the other way counts as inactive or inconclusive. Potency is read from the fitted curve at half-maximal effect.

SMILES	VACV mCherry inh	VACV Venus inh	SARS PLP yeast	AmpC inh detg	AMA1 RON2 block	AmpC inh no detg
CN(CCc1ccccc1)c1cc2c(c3c1ccn3C)C1CCC2C1 (stereo not given)	27%	6%	nt	nt	16µM*	nt
Cc1cc(N(C)C)ccc1N=Nc1ccc(N)cc1	-11%	-18%	nt	nt	14µM*	nt
CC(=O)OC1C(O)C(C)OC(OC2C(OC(=O)C3CCC4C(C3)OC3(CC(OC(=O)/C=C/c5ccccc5)C(C)CO3)C43CO3)OC(C)C(O)C2OC(C)=O)C1O (stereo not given)	?	0.32µM*	nt	nt	13%	nt
Cc1ccc(S(=O)(=O)n2nc(OC(=O)c3ccccc3C)cc2N)cc1	-14%	-6%	4%	-14%	49%	32µM*
O=C1c2cccc(NCCNCCO)c2C(=O)c2cccc(NCCNCCO)c21	?	?	nt	nt	45µM*	nt
COc1ccc(/C(C)=N/NC(=O)CNC(=O)c2cccs2)cc1OC	nt	nt	3%	-2%	12%	-15%
C=CCN=c1scc(-c2ccco2)n1/N=C/c1ccc(O)c(O)c1O	-22%	-9%	0%	2%	0%	4.5µM*
COc1ccccc1NC(=O)N1CCN(c2ccnc3cc(Cl)ccc23)CC1	?	-20%	0%	-7%	-14%	32%
Cc1c(C(=O)NCCN2CCC(c3ccccc3)CC2)cnn1-c1nccc(-c2cccs2)n1	?	-27%	nt	nt	nt	nt
Cc1ccc(Cl)cc1NC1=C/C(=N\S(=O)(=O)c2cccs2)c2ccccc2C1=O	25µM*	?	-22%	-2%	4.5µM*	-40%
Cc1ccc(C)c(C(=O)N2CCC(C3(c4ccccn4)NC(=O)N(CC4CCCO4)C3=O)CC2)c1 (stereo not given)	i	-13%	nt	nt	nt	nt
O=C(C[N+]1(CC#Cc2ccccc2)CCCCC1)c1ccc(Cl)cc1	10µM*	?	-1%	6%	13%	19%
O=C(/C=C/c1cccc(F)c1)Nc1ccc(S(=O)(=O)Nc2ncccn2)cc1	?	-9%	0%	-3%	1%	11µM*
O=C(NCC(=O)N1CCCC(C(F)(F)F)C1)c1cccs1 (stereo not given)	-11%	-10%	nt	nt	98%	nt
CCN(C)c1cc2c(c3c1ccn3C)C1CCC2C1 (stereo not given)	0%	4%	nt	nt	?	nt
Cc1ccc(SCC(=O)c2ccc(CC(=O)O)s2)cc1	i	4%	1%	-7%	15%	20µM*
CC1(C)CC(=O)c2c(oc3cc(O)c(O)cc23)C1	nt	nt	-3%	-7%	1.6µM*	-32%
Cc1ccnc(NC(=O)C2CCC(CNc3c(N4CCCC4)c(=O)c3=O)CC2)c1 (stereo not given)	-7%	-22%	6%	?	-2%	2.2µM*
C=CCn1c(SCC(=O)Nc2sccc2C(N)=O)nc2sc(CC)cc2c1=O	nt	10µM*	2%	-1%	-3%	-6%
O=C(CN1C(=O)C2CCCCN2c2ccc(C(=O)N3CCCC3)cc21)NCc1cccc(Cl)c1 (stereo not given)	-7%	-5%	nt	-7%	nt	nt
CCc1ccc(Oc2c(C(F)(F)F)oc3c(CN4CCN(CC)CC4)c(O)ccc3c2=O)cc1	-9%	-21%	nt	-6%	nt	nt
O=C(CN1CCN(c2ccccc2F)CC1)Nc1cccnc1Cl	-13%	-7%	0%	?	-2%	-1%
Cc1ccc(NC(=O)COC(=O)c2ccccc2OCC(=O)Nc2ccc(Br)cc2)c(C)c1	-12%	-7%	nt	nt	nt	nt
